# Assay outcomes (PubChem)
# GSTO1 inh: blocks human GSTO1 in RBBP9 counter-screen; P78417; recombinant GSTO1, activity-based probe fluorescence polarization; inhibition, % at 5.96 µM; 1.1% of 300,000 active;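 active means inhibition above the campaign mean inhibition plus 3 SD, cut at about 35% in these data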;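 further: 0% = GSTO1-1 with DMSO and 100% = wells lacking GSTO1-1 enzyme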
# Fam108B counter: Fam108B inhibition, counter-screen for RBBP9 inhibitors; 0.33% of 300,000 active; AID 1947; recombinant Fam108B, FP-Rh probe fluorescence polarization; inhibition, % at 9.51 µM;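 active means inhibition above the screen mean inhibition plus 3 SD, computed separately per campaign, cut at about 18% in these data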;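 further: inhibitors lower polarization as less probe binds the enzyme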
# PME-1 primary: blocks human protein phosphatase methylesterase 1; AID 2130; Q9Y570; inhibition, % at 5.9 µM; 0.53% of 320,000 active; recombinant PME-1, FP-Rh probe fluorescence polarization;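 active means inhibition above the campaign mean of all compounds plus 3 SD, cut at about 26% in these data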;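 further: competitive labeling of PME-1 active site by serine hydrolase directed probe; 0% = PME-1 with DMSO and 100% = wells lacking PME-1 enzyme; inhibitors block probe labeling so polarization falls and inhibition rises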
# Target sequence (Q9Y570 whole entry, looked up): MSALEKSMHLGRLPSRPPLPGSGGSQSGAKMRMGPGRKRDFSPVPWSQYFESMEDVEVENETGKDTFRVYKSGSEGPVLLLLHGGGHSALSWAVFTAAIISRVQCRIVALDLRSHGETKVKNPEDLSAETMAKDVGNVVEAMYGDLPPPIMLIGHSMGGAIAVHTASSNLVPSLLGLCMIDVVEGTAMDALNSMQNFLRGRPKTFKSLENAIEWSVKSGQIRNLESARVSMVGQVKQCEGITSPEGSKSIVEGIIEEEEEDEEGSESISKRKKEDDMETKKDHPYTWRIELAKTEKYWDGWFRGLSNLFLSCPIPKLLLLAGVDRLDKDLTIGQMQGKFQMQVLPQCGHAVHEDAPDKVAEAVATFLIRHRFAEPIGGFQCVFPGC
# LYPLA2 counter: blocks human lysophospholipase 2, a PME1 counter-screen. O95372. recombinant LYPLA2, FP-Rh probe fluorescence polarization. inhibition, % at 5.9 µM. 0.38% of 320,000 active;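 active means inhibition above the screen-wide mean plus 3 SD, limit set per campaign, cut at about 26% in these data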;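 further: 0% = LYPLA2 with DMSO and 100% = wells lacking LYPLA2 enzyme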
# PAD4 inh: PAD4 (human) enzyme inhibition; Q9UM07; recombinant PAD4, RCA probe fluorescence polarization; inhibition, % at 6.36 µM; 0.41% of 330,000 active; AID 485272;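 active means percent inhibition above a cutoff equal to the mean of all tested compounds plus 3 SD, cut at about 15% in these data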;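 further: 0% = PAD4 with RCA probe and DMSO and 100% = probe without PAD4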
# LYPLA1 counter: LYPLA1 (human) inhibition in PME1 counter-screen. O75608. recombinant LYPLA1, FP-Rh probe fluorescence polarization. inhibition, % at 5.9 µM. 0.16% of 320,000 active. AID 2174;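 active means inhibition above the mean of all tested compounds plus 3 SD, set per campaign, cut at about 14% in these data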;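 further: inhibitors block serine hydrolase probe labeling of LYPLA1 so polarization falls; 0% = enzyme with DMSO and 100% = wells lacking LYPLA1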
# An asterisk follows results filed as active; · = no result shown. A selection: hits, their analogues and other compounds. The true share with any hit is near 1.8%.
SMILES,GSTO1 inh,Fam108B counter,PME-1 primary,LYPLA2 counter,PAD4 inh,LYPLA1 counter
COC(=O)c1c(SCC(=O)Nc2ccc(C)c(C)c2)nc(=O)[nH]c1C,-5,1,5,-4,-2,-3
CC(C)[C@H](NS(=O)(=O)c1ccccc1)C(=O)OCC(=O)NCc1ccc2c(c1)OCO2,·,·,·,·,-5,·
O=C(O)/C=C/C(=O)Nc1ccc2c(c1)C(=O)c1ccccc1C2=O,37*,10,11,6,-4,5
CCc1cccc(NC(=O)CCS(=O)(=O)c2ccc(Br)cc2)c1,4,2,-1,4,0,1
CN(C)c1ccc(N=Nc2ccc(S(=O)(=O)O)cc2)c2ccccc12,37*,8,11,-3,-12,1
CCOc1cc(C(c2c(C)[nH][nH]c2=O)c2c(C)[nH][nH]c2=O)ccc1O,46*,-1,2,4,-11,5
Cc1ccc(S(=O)(=O)Nc2ccc(O)c3ncccc23)cc1,10,1,0,-3,-4,-2
CN(C)c1ccc2nc3ccc(=[N+](C)C)cc-3sc2c1,36*,-3,4,-5,-3,-1
Cc1cc(C)c(S(=O)(=O)/N=C2\C=C(NS(=O)(=O)c3ccccc3)C(=O)c3ccccc32)c(C)c1,60*,-4,-15,-21,-19,-11
CC1CCCCN1S(=O)(=O)c1ccc(C(=O)Nc2ccccc2-c2nc3ccccc3s2)cc1 (stereo unspecified),1,-1,4,2,3,1
C#CCSc1nnc(-c2sc(-c3ccccc3)nc2C)n1C,74*,0,-4,-4,-5,0
CN(C(=O)NC1CC(=O)N(c2ccc3c(c2)OCCO3)C1)c1ccccc1 (stereo unspecified),-1,7,5,-2,0,-3
Cc1cc(O)ccc1Nc1nc2ccccc2nc1Nc1ccc(O)cc1C,32,10,17,3,-2,-2
COc1ccc(N2CCN(C(=O)c3ccc(COc4ccc5c(C)cc(=O)oc5c4)cc3)CC2)cc1,0,9,1,63*,-4,4
COc1ccc(-c2cc(-c3ccc(C)cc3)n[nH]2)c(O)c1,-3,5,47*,-6,0,-8
O=C(N/N=C/c1sc2ccccc2c1O)c1cccc2ccccc12,42*,3,10,2,-28,-2
Cc1cccc(C2Nc3cccc4cccc(c34)N2)c1,37*,13,11,-5,-1,-4
CCCCN(CCCC)CCNC(=O)c1cn(CC)c2ccc(S(=O)(=O)N3CCc4ccccc4C3)cc2c1=O,-4,7,59*,3,5,-2
O=C(Oc1ccc(OC(=O)c2ccncc2)cc1)c1ccncc1,35*,4,0,1,-5,0
COC(=O)CCC(=O)OC1(C)C(=O)C2=CN(c3ccc(OC)cc3)C(c3ccc(OC)cc3)=CC2=C(Br)C1=O (stereo unspecified),36*,5,8,-2,-28,0
Cc1cccc(NC(=O)CN2C(=O)COc3ccc(Cl)cc32)c1,3,0,-2,40*,3,-2
CCN(CC)c1cccc(OCC(=O)N2c3ccccc3CC2C)c1 (stereo unspecified),·,·,1,-4,4,-1
Cc1ccc(S(=O)(=O)CCC(=O)NCCN2C(=O)S/C(=C\c3ccccc3)C2=O)cc1,-4,-3,35*,0,-1,1
Cc1cccc(NC(=O)CN2C(=O)S/C(=C\c3ccc(O)c([N+](=O)[O-])c3)C2=O)c1,-13,16,33*,81*,-3,1
Cc1nn(CC(=O)NNC(=O)c2ccc(Br)cc2)c(C)c1[N+](=O)[O-],·,·,-2,-1,-5,1
O=C(NCc1cccnc1)C1c2ccccc2C(=O)N1Cc1ccco1 (stereo unspecified),5,-1,-2,4,2,-1
NS(=O)(=O)c1ccc(NC(=O)COc2ncnc3sccc23)cc1,-2,-2,-2,-7,2,-4
COc1ccc(/C=C(/NC(=O)/C=C/c2ccccc2)C(=O)NCCCCCC(=O)O)cc1,-2,-2,5,3,-1,0
COc1cc(/C=N/NC(=O)c2ccc3c(c2)OCCO3)c(Br)c(Br)c1O,17,8,45*,3,1,4
COc1cc2c(cc1NC(=S)Nc1cccc(C)c1)oc1ccccc12,36*,5,7,-9,4,-3
